This passage reports Potency results from PubChem BioAssay (NCATS).

The structures appear in SMILES notation. Records with an inconclusive call do not appear. Where a call stands in place of a potency, no number is given. The source made the active and inactive calls. Calls follow the shape of the dose curve; as a rule, active = well fitted curve in the direction sought with a large enough effect; inconclusive = small, poorly fitted or top-dose-only effect, or another doubt; inactive = no such curve, though single readings can be large; an effect the other way counts as inactive or inconclusive.

Assay [1] addresses Aldehyde dehydrogenase, mitochondrial (Homo sapiens) (UniProt P05091). The assay can be described thus: qHTS for Inhibitors of the Aldehyde Dehydrogenase Family (ALDH2) Primary screen (AID 2061308). Also: nearly all actives have a fitted effect of over 55% in size. On the technique in general: Quantitative high-throughput screening tests each substance at several concentrations.
In assay [2] the target is Retinaldehyde dehydrogenase 3 (Homo sapiens) (UniProt P47895). Put plainly: qHTS for Inhibitors of the Aldehyde Dehydrogenase Family (ALDH1A3) Primary screen (AID 2061315).

As to `N#Cc1nc(Nc2ccc(-c3ccccc3)cc2)nc(NC2CCCC2)n1`, the Potency entry in assay [1] and in assay [2] was “inactive” in each case.

`N=c1c2c(ccn1CCCCc1ccccc1)Oc1ccc3ccccc3c1C2c1ccccc1` (stereo unspecified): the Potency entry in assay [1] and in assay [2] was “inactive” each time.

For `COc1cccc(NC(=S)N2CCN(c3ccccc3C(F)(F)F)CC2)n1`, the Potency entry in assay [1] and in assay [2] was “inactive” each time.

Regarding `CCOc1ccc(COc2ccc(-c3nc4ccccc4[nH]3)cc2)cc1`, the Potency entry in assay [1] and in assay [2] was “inactive” each time.

In the case of `Cn1c2ccsc2c2cnn(Cc3ccc(F)cc3)c(=O)c21`, the Potency result in assay [1] and in assay [2] was “inactive” each time.

As for `O=S(=O)(Nc1ccccc1)c1ccc(NCc2cccc(Cl)c2O)cc1`, the Potency result in assay [1] and in assay [2] was “inactive” in each case.

For `O=[S+]([O-])(c1ccc2c(c1)OCCO2)N1CCN([S+](=O)([O-])c2cc(Cl)ccc2F)CC1`, the Potency entry in assay [1] and in assay [2] was “inactive” in each case.

Take `CCCn1c(C)nc2c(NCCCCN3CCCC3)nc(C)nc21`: the Potency result in assay [1] and in assay [2] was “inactive” throughout.

On to `S=C(NCCCNc1ccc(Br)cn1)NCCCc1cnc[nH]1`, for which the Potency result in assay [1] and in assay [2] was “inactive” throughout.

On to `Cc1cc2c(s1)c1cnn(Cc3ccc(C#N)cc3)c(=O)c1n2C`, for which the Potency result in assay [1] and in assay [2] was “inactive” throughout.

On to `COc1ccc(C2=Nn3c(nnc3-c3ccccc3F)SC2)cc1OC`, for which the Potency result in assay [1] and in assay [2] was “inactive” in each case.

Turning to `C#CCOc1cc(C2=Nn3c(nnc3-c3ccc(OCC(C)=O)cc3)SC2)ccc1OC`, the Potency result in assay [1] and in assay [2] was “inactive” in each case.

`CC(=O)Nc1sc2c(c1-c1ccc(C(N)=O)cc1)CCNC2`: the Potency entry in assay [1] and in assay [2] was “inactive” throughout.

On to `c1cncc(CNc2ncnc3ccc(-c4ccc5c(c4)OCCO5)cc23)c1`, for which the Potency entry in assay [1] and in assay [2] was “inactive” in each case.

As to `COc1ccc2nc(-c3ccc(Cl)cc3)sc2c1`, the Potency entry in assay [1] and in assay [2] was “inactive” in each case.

For the compound `NC(=O)C1CCN(c2ncc(-c3cccc(F)c3)s2)CC1`, the Potency entry in assay [1] and in assay [2] was “inactive” each time.

With `O=C1CCCC2=C1C1(CCCC1)N=C(Nc1nc3cc4ccccc4cc3o1)N2`, the Potency entry in assay [1] and in assay [2] was “inactive” throughout.

`COCC(=O)NCCc1nc2ccccc2n1CCOc1ccc(C)cc1`: the Potency entry in assay [1] and in assay [2] was “inactive” throughout.

Consider `Cc1ccc(OCCn2c(CCNC(=O)CCN3CCCCC3)nc3ccccc32)cc1`, for which the Potency entry in assay [1] and in assay [2] was “inactive” each time.

Consider `C[C@@H]1CC[C@]2(C)C(C[C@@H](O)[C@H](O)[C@]23CO3)[C@@]1(C)CCc1ccoc1` (stereo partly specified), for which the Potency result in assay [1] and in assay [2] was “inactive” throughout.

`Cc1ccc(OCCn2c(CCNC(=O)c3ccc(Br)o3)nc3ccccc32)cc1`: the Potency entry in assay [1] and in assay [2] was “inactive” throughout.

`CCOC(=O)c1ccc(O)c2ncc(NCC3CCCN(CCc4ccccc4)C3)cc12` (stereo unspecified): the Potency result in assay [1] and in assay [2] was “inactive” throughout.

Consider `CCCCC1CCC(C(=O)Nc2ccc(S(=O)(=O)Nc3cc(C)on3)cc2)CC1` (stereo unspecified), for which the Potency result in assay [1] and in assay [2] was “inactive” each time.

In the case of `Cc1cc(C)nc(NC(=S)N2CCN(c3ccc(Cl)cc3[N+](=O)[O-])CC2)c1`, the Potency entry in assay [1] and in assay [2] was “inactive” in each case.

Turning to `COc1cc(F)c(F)c(Nc2ccc(I)cc2F)c1NS(=O)(=O)C1(CC(O)CO)CC1` (stereo unspecified), the Potency entry in assay [1] and in assay [2] was “inactive” throughout.

On to `COc1cc(-c2nc(Nc3ccc(F)c(F)c3)c3ccccc3n2)ccn1`, for which the Potency entry in assay [1] and in assay [2] was “inactive” in each case.

`CC(C)(C)OC(=O)Nc1ncnc2c1C(c1ccccc1)c1c(ccc3ccccc13)O2` (stereo unspecified): the Potency result in assay [1] and in assay [2] was “inactive” each time.

In the case of `c1nc(N2CCOCC2)c2cc(-c3ccc4c(c3)OCO4)ccc2n1`, the Potency result in assay [1] and in assay [2] was “inactive” throughout.

As for `COc1ccc(Cl)cc1C(=O)Nc1nc(-c2ccccc2)cs1`, the Potency result in assay [1] and in assay [2] was “inactive” each time.

Consider `O=[S+]([O-])(Nc1ccccc1)c1ccc(NCc2ccc(Cl)cc2O)cc1`, for which the Potency entry in assay [1] and in assay [2] was “inactive” throughout.

For the compound `Clc1ccc(CSc2nc3ncc(Br)cc3[nH]2)cc1Cl`, the Potency result in assay [1] and in assay [2] was “inactive” in each case.

With `Cc1cccc(-c2[nH]c(Cc3cccc(C(N)=O)c3)nc2-c2ccc3nccnc3c2)n1`, the Potency entry in assay [1] and in assay [2] was “inactive” in each case.

In the case of `C=C1C(=O)O[C@H]2[C@H]1CC/C(C)=C/CC[C@@]1(C)O[C@@H]21`, the Potency entry in assay [1] and in assay [2] was “inactive” in each case.

`CCN1CCCC1Cn1c(-c2ccccc2)nc2c(N(CCOC)CCOC)nc(C)nc21` (stereo unspecified): the Potency entry in assay [1] and in assay [2] was “inactive” each time.

As to `Cc1ccc(NS(=O)(=O)c2cc3c(cc2-c2cn[nH]c2)NC(=O)CO3)cc1C`, the Potency result in assay [1] and in assay [2] was “inactive” throughout.

With `CNc1oc(-c2ccccc2-c2ccccc2)nc1C#N`, the Potency entry in assay [1] and in assay [2] was “inactive” in each case.

`Oc1c(C(Nc2ccccn2)c2ccccc2)cc(Cl)c2cccnc12` (stereo unspecified): the Potency entry in assay [1] and in assay [2] was “inactive” in each case.

Regarding `CC(=O)Nc1sc2c(c1-c1ccc3c(c1)OCCCO3)CCNC2`, the Potency entry in assay [1] and in assay [2] was “inactive” each time.

In the case of `COc1ccc(C(F)(F)F)cc1NC(=O)C(OC(=O)CNC(=O)c1ccccc1)c1ccccc1` (stereo unspecified), the Potency entry in assay [1] and in assay [2] was “inactive” each time.

As for `Cc1cc2c(s1)c1cnn(Cc3cc(C(F)(F)F)ccc3F)c(=O)c1n2C`, the Potency result in assay [1] and in assay [2] was “inactive” throughout.

As to `Cc1ccc(NC(=O)CN2C(=O)N/C(=C\c3cccn3-c3cccc(C(=O)O)c3)C2=O)cc1`, the Potency result in assay [1] and in assay [2] was “inactive” throughout.

On to `O=C1CC(c2ccccc2)CC2=C1C1(CCCCC1)N=C(Nc1nc3ccccc3o1)N2` (stereo unspecified), for which the Potency result in assay [1] and in assay [2] was “inactive” throughout.

As to `Cn1c(NC2=NC3(CCCC3)C3=C(CCCC3=O)N2)nc2ccccc21`, the Potency entry in assay [1] and in assay [2] was “inactive” in each case.
